PubChem BioAssay (NCI)
About 83,000 compounds went through this panel and 20% of them were active in at least one assay; those are over-represented in the sample as a whole.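 Testing used 96-well plates and a 48-hour single-concentration exposure. Example: -40 means 40% of the starting cells died.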 Unmarked numbers belong to inactive results. Activity calls are given as the source filed them. Rule for the calls: active = growth percent below 10; inactive = the rest.

Tests used:
Experiment in all cases: NCI-60 one-dose screen, 48 h (100 = growth as untreated, 0 = no growth, -100 = all killed)
Settings in all cases: 10 µM unless noted
SR leukemia = system: SR leukemia
RPMI-8226 leukemia = system: RPMI-8226 leukemia
OVCAR-8 ovarian = system: OVCAR-8 ovarian
OVCAR-5 ovarian = system: OVCAR-5 ovarian
OVCAR-4 ovarian = system: OVCAR-4 ovarian
SK-OV-3 ovarian = system: SK-OV-3 ovarian
IGROV1 ovarian = system: IGROV1 ovarian
OVCAR-3 ovarian = system: OVCAR-3 ovarian
HS 578T breast = system: HS 578T breast
NCI/ADR-RES ovarian = system: NCI/ADR-RES ovarian

SMILES | growth (SR leukemia) | growth (RPMI-8226 leukemia) | growth (OVCAR-8 ovarian) | growth (OVCAR-5 ovarian) | growth (OVCAR-4 ovarian) | growth (SK-OV-3 ovarian) | growth (IGROV1 ovarian) | growth (OVCAR-3 ovarian) | growth (HS 578T breast) | growth (NCI/ADR-RES ovarian)
COc1cc(NC(=O)C#Cc2ccccc2)c(OC)cc1Cl | 12.4% | 10.8% | 38.6% | 79.4% | 93.8% | 97.8% | 4.48% (active) | 82.8% | 79.8% | 56.5%
O=C(O)c1ccccc1C(=O)c1ccc(I)cc1 | 101% | 97.7% | 107% | 107% | 109% | 96.4% | 98.4% | 107% | 104% | 97.5%
Cc1[nH]n(C(=O)c2ccncc2)c(=O)c1N=Nc1ccc(S(=O)(=O)Nc2ccncn2)cc1 | 78.1% | 60.1% | 104% | 114% | 103% | 111% | 101% | 106% | – | –
CCCC(=O)Oc1ccc(/C(=C(\C)c2ccc(Cl)cc2)c2ccc(OCCN(CC)CC)cc2)cc1 | -36.3% (active) | -49.5% (active) | -48.4% (active) | 30.4% | 3.08% (active) | -6.52% (active) | 12.5% | -64.6% (active) | -38.1% (active) | -6.97% (active)
C=CCn1c(SCC(=O)Nc2ccc(/C(C)=N\O)cc2)nnc1-c1cc(-c2ccc(OC)cc2)nc2ccccc12 | 33.8% | 17.3% | 15.3% | 79.4% | 53% | 52.8% | 11.1% | 37% | 46% | –
O[C@@H]1CCO[C@H](c2ccc3ccccc3c2)C1 | 95.7% | 96.4% | 106% | 110% | 105% | 108% | 107% | 106% | 100% | –
Cc1ccn2cc(Cc3cc(=O)oc4c3ccc3ccccc34)c(=O)nc2c1 | 92.7% | 93.3% | 100% | 102% | 101% | 90.1% | 97% | 104% | 95.2% | –
CN(C)CCNc1nc2ccccc2c2c(=O)c3ccccc3sc12 | -18.1% (active) | -8.02% (active) | 14.6% | 46% | 38.4% | 31.5% | 28.5% | 31.2% | 30.3% | 20.9%
O=[N+]([O-])c1cccc2cc(S(=O)(=O)O)ccc12 | 103% | 99% | 98.9% | 107% | 114% | 95.1% | 104% | 99.8% | 107% | 101%
FC(F)(F)c1cccc([Si](F)(c2cccc(C(F)(F)F)c2)c2cccc(C(F)(F)F)c2)c1 | 74% | 52.3% | 91.5% | 91.3% | 65.9% | 99% | 82.5% | 68% | 85.3% | –
CCN(CC)CCC(C(=O)O)(c1ccccc1)c1ccccc1 | 95.7% | 104% | 113% | 106% | 102% | 92% | 102% | 110% | 95.3% | 97.8%
CCNc1ncnc2n[nH]nc12 | 94% | 95.5% | 99.6% | 103% | 94.7% | 101% | 111% | 106% | 103% | 108%
O=C(CSc1nnc(-c2cc3c([nH]c4ccccc43)c(-c3cccc(O)c3)n2)n1-c1ccccc1)c1ccccc1 | 18.6% | 43.4% | 57.3% | 104% | 50.1% | 92.8% | 61.2% | 40.6% | 73.3% | 64%
COc1ccc(-c2nnc(SCC(=O)Nc3ccc(C(=O)/C=C/c4ccc(Cl)cc4)cc3)o2)cc1OC | 24.2% | 59.4% | 37.4% | 90.5% | -17.1% (active) | 87.4% | 70.4% | 106% | 102% | 38.4%
CCCC(=O)Oc1ccc(/C(=C(\C)c2ccc(OC)cc2)c2ccc(OCCN3CCCCC3)cc2)cc1 | -14.9% (active) | 56.9% | 90.4% | 86.4% | 75% | 79.9% | 89.9% | 89.4% | 84.3% | 75.6%
CSc1ccc(C(=O)C[n+]2cccc(C)c2)cc1 | 106% | 98.2% | 106% | 104% | 113% | 102% | 106% | 104% | 98.4% | 104%
CCOC(=O)C(C)(CSSCC(C)(NC(=O)c1ccc2ccccc2c1)C(=O)OCC)NC(=O)c1ccc2ccccc2c1 (centres undefined) | 61.2% | 93.4% | 90.6% | 127% | 104% | 107% | 93.3% | 110% | 118% | 105%
NC(=O)C1=C[C@H]2[C@H]3C=C[C@@]2(O)C(=O)O[C@@H]3O1 | 50.7% | 61.8% | 48.8% | 101% | 29.9% | 86.6% | 50.9% | 16.8% | 83.5% | 75.3%
CC(C)(c1ccc(OCC(O)CNCc2ccco2)cc1)c1ccc(OCC(O)CNCc2ccco2)cc1 (centres undefined) | 31.5% | 64.8% | 92.3% | 101% | 96% | 105% | 86.3% | 83% | 75.7% | 93.2%
CCN(CC)CCNCC(O)Cc1ccc(OC)cc1 (centres undefined) | 88.2% | 98.1% | 89.9% | 113% | 120% | 92.3% | 111% | 108% | 95.8% | 107%
CC(=O)c1cc2c(N)c(C(=O)Nc3cccc(Cl)c3)sc2nc1C | 66.1% | 76.7% | 83.5% | 113% | 84.3% | 51.3% | 92.3% | 92.8% | 83.2% | 79.5%
CCC(N)(C(=O)O)c1ccc(F)cc1 (centres undefined) | 105% | 98.4% | 101% | 111% | 117% | 113% | 109% | 99.9% | 111% | 106%
COc1ccc(-c2cc3ccc(N(C)C)cc3nc2N)c(F)c1 | 12.9% | -19.7% (active) | 26.3% | 69.6% | 42.2% | 46.8% | 54.3% | 34.6% | 62.8% | 26%
COc1ccc(C(=O)NC(=O)Nc2ccc3c(c2)NC(=O)/C3=C\c2[nH]c(C)c(CCC(=O)O)c2C)c(F)c1 | 18.8% | 13% | 8.62% (active) | 64.4% | 77% | 56.6% | 43% | 23.4% | -5.02% (active) | 88.7%
C=C1C(=O)O[C@H]2[C@H]1CC/C(COC(=O)c1cccc3ccccc13)=C\CC[C@@]1(C)O[C@@H]21 | -31.4% (active) | -40.5% (active) | -42.8% (active) | -47.9% (active) | -38.9% (active) | 84.3% | -68.5% (active) | -86.5% (active) | 2.83% (active) | -28.4% (active)
COc1ccccc1C(OC(C)=O)OC(C)=O | 88.7% | 101% | 112% | 112% | 111% | 104% | 112% | 106% | 106% | 100%
CCCCCCCCCCCCCCCCCCNCc1ccc(Cl)cc1 | -30.1% (active) | -53.9% (active) | -62.7% (active) | -59.5% (active) | -69.1% (active) | -33.1% (active) | -64.6% (active) | -87.9% (active) | -48.7% (active) | -64.6% (active)
